Results filed as inconclusive are left out. Activity calls are given as the source filed them. Calls come from the whole dose curve; as a rule, active = well fitted inhibition curve with a large enough effect; inconclusive = small, poorly fitted or top-dose-only effect; inactive = flat fitted curve, though single readings scatter.
Assay: qHTS of Trypanosoma Brucei Inhibitors: LOPAC Validation (AID 624147)
Details: purified enzyme assay, luminescence, 45 min; series mostly up to 57.5 µM
Text: Members of the Trypanosomatidae family of parasitic protozoans cause a spectrum of diseases throughout the tropical and subtropical world. Sleeping sickness, caused by two subspecies of Trypanosoma brucei, is endemic to areas of sub-Saharan Africa, while Chagas' disease, a manifestation of Trypanosoma cruzi infection, is prevalent throughout Central and South America. In addition, many species of Leishmania are responsible for a range of cutaneous and visceral diseases, causing ulcers, destructive lesions and kalaazar, a lethal infection of the viscera. These diseases cause severe public health and economic burdens on populations that are often already caught in a tragic cycle of poverty, poor nutrition and disease. Collectively, parasites of the trypanosomatid family infect 30 million people worldwide (~500 million live in endemic areas), and account for ~130K deaths annually. Existing treatments have developed little in the past 50 years, and suffer from toxicity, poor efficacy and resistance; the goal of this project is to develop lead drugs that will be suitable for entry into pre-clinical trials.
Glycolysis in axenically cultured T. cruzi, representing the intracellular pathogenic stage, is also essential for these parasites. {Engel, 1987} This project aims to discover and optimize selective inhibitors of the glycolytic enzyme pyruvate kinase (PYK) from Trypanosoma brucei, the parasite that causes sleeping sickness. […] Trypanosomatid PYKs show significant differences from their human counterparts including only 47-50% sequence identity and different allosteric and activation properties.{Callens, 1992} To this end, a qHTS was done against the MLSMR to discover inhibitors.
NIH Molecular Libraries Probe Production Network [MLPCN]
NIH Chemical Genomics Center [NCGC]
PI Name: Malcolm Walkinshaw, University of Edinburgh
2 uL of TbPYK/substrate buffer (columns 1-3, 5-48) are dispensed into Greiner white solid bottom 1536-well assay plates; column 4 receives only TEA buffer as 0x TbPYK controls. Compounds are then transferred via Kalypsys pin tool equipped with 1536-pin array (10 nL slotted pins, V&P Scientific, San Diego, CA). Following addition of compound, 2 uL of ADP (130 uM final concentration, all columns) is added to initiate the reaction. The plates are then incubated at room temperature for 45 minutes. Kinase-Glo Plus reagent is added (3 uL) and plates incubated for 10 minutes, before being transferred to a ViewLux high-throughput CCD imager (PerkinElmer) wherein single end-point measurements of luminescence are acquired using a clear filter. All reagents are diluted in an assay buffer consisting of 50 mM TEA (pH 7.2), 100 mM KCl, 10 mM MgCl2, 0.05% BSA and 0.01% Tween-20.
All screening operations will be performed on a fully integrated robotic system (Kalypsys, San Diego, CA) containing one RX-130 and two RX-90 anthropomorphic robotic arms (Staeubli, Duncan, SC). Library plates will be screened starting from the lowest and proceeding to the highest concentration. Vehicle-only plates, with DMSO being pin-transferred to columns 5-48, will be inserted uniformly at the beginning and the end of each library in order to monitor and record any shifts in the background, which can be affected by reagent dispensers or loss in enzyme activity over time. Screening data will be corrected, normalized, and concentration-effect relationships will be derived by using publicly-available curve fitting algorithms developed in-house (http://ncgc.nih.gov/pub/openhts).

SMILES | outcome
CCn1cc(C(=O)O)c(=O)c2ccc(C)nc21 | inactive
O=c1c(-c2ccc(O)cc2)coc2cc(O)ccc12 | inactive
CCN(CC)CCNC(=O)c1ccc(N)cc1 | inactive
CC(=O)O[C@]1(C(C)=O)CC[C@H]2[C@@H]3C=C(Cl)C4=CC(=O)[C@@H]5C[C@@H]5[C@]4(C)[C@H]3CC[C@@]21C | inactive
NCCS | inactive
CC/C(=C(\c1ccccc1)c1ccc(OCCN(C)C)cc1)c1ccccc1 | inactive
O=C(O)CCc1nc(-c2ccccc2)c(-c2ccccc2)o1 | inactive
O=c1cc(-c2ccc(O)cc2)oc2cc(O)cc(O)c12 | inactive
CCCNC(=O)NS(=O)(=O)c1ccc(Cl)cc1 | inactive
CN(C)CCC(c1ccccc1)c1ccccn1 (centres undefined) | inactive
CC(=O)N[C@@H](CS)C(=O)O | inactive
CC(=O)c1ccc(S(=O)(=O)NC(=O)NC2CCCCC2)cc1 | inactive
CC(C)(C)c1ccc(C(O)CCCN2CCC(C(O)(c3ccccc3)c3ccccc3)CC2)cc1 (centres undefined) | inactive
CCN1CCC[C@H]1CNC(=O)c1cc(S(N)(=O)=O)ccc1OC | inactive
CCN(CC)CCOC(=O)c1ccc(N)cc1 | inactive
CCCCC1C(=O)N(c2ccccc2)N(c2ccccc2)C1=O | inactive
O=C(NCCN1CCOCC1)c1ccc(Cl)cc1 | inactive

SMILES | outcome
COC(=O)[C@@H]1[C@H]2C[C@H]3c4[nH]c5ccccc5c4CCN3C[C@@H]2CC[C@@H]1O | inactive
COc1ccc(Cc2nccc3cc(OC)c(OC)cc23)cc1OC | inactive
NC(N)=Nc1nc(CSCC/C(N)=N/S(N)(=O)=O)cs1 | inactive
Cc1cccc(C)c1OCC(C)N (centres undefined) | inactive
COc1ccccc1N1CCN(CCCNc2cc(=O)n(C)c(=O)n2C)CC1 | inactive
C[N+](C)(C)CCCCCC[N+](C)(C)C | inactive
CC1=C(/C=C/C(C)=C/C=C/C(C)=C/C(=O)Nc2ccc(O)cc2)C(C)(C)CCC1 | inactive
CC(=O)CCCCn1c(=O)c2c(ncn2C)n(C)c1=O | inactive
CC(C)NCC(O)COc1cccc2[nH]ccc12 (centres undefined) | inactive
CCCCCN(C)CCC(O)(P(=O)(O)O)P(=O)(O)O | inactive
Clc1ccc(C(c2ccc(Cl)cc2)n2cc[n+](CC(OCc3ccc(Cl)cc3Cl)c3ccc(Cl)cc3Cl)c2)cc1 (centres undefined) | inactive
CCN(CC)C(=O)c1ccc(O)c(OC)c1 | inactive
O=C1NC(=O)C(c2ccccc2)(c2ccccc2)N1 | inactive
O=C1NCC2(CCN(CCc3ccccc3)CC2)O1 | inactive
Clc1ccc(Cn2c(CN3CCCC3)nc3ccccc32)cc1 | inactive
COc1cccc(-c2cc(=O)c3ccccc3o2)c1N | inactive
CC1(C)CCC2=C(O1)c1ccccc1C(=O)C2=O | inactive

From PubChem BioAssay (NCATS)
